Bioassay records from PubChem.
VDR inh = inhibitors of human vitamin D receptor; P11473; VDR-SRC2-3 peptide fluorescence polarization, 2 h; Potency, µM, for inactives: max response, negative = inhibition, hits mostly inhibitors; hit rate 0.93% among 400,000; AID 504847
Target sequence (P11473 whole entry, looked up): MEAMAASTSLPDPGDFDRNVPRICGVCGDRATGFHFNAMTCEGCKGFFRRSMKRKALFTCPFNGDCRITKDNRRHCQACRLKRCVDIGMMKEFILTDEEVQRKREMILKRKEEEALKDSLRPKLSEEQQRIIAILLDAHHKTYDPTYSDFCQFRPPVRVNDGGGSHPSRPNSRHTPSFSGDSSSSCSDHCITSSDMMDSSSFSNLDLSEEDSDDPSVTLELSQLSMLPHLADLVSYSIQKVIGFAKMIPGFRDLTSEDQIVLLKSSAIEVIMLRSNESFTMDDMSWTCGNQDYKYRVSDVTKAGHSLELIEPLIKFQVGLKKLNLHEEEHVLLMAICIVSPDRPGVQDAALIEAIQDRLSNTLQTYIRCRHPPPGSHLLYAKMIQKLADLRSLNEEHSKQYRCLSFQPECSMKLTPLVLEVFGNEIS
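Fluorescence polarization assay measuring small-molecule disruption of VDR binding to the coregulator peptide SRC2-3. Compounds were pin-transferred (23 nl) into the reagent mix and incubated 2 h at room temperature before reading.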
TDP1 cell CPT = growth inhibition of DT40 Tdp1-/-;hTDP1 cells with camptothecin (screen for TDP1 inhibitors); chicken DT40 Tdp1-/-;hTDP1 cells + 20 nM CPT, ATP luminescence, 48 h; Potency, µM (titrated, usually from 46.2 µM), inactives show top-dose activity change, negative = growth inhibition, hits mostly inhibitors; hit rate 12% among 420,000; also: nearly all actives have a fitted effect of over 55% in size
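Chicken DT40 Tdp1-/- cells complemented with human TDP1, 400 cells/well, exposed to compounds plus 20 nM camptothecin for at least 48 h at 37 C; viability read as ATP content by CellTiter-Glo luminescence.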
PLK1 PBD inh = inhibitors of human PLK1 polo-box domain binding; hit rate 2.8% among 360,000; Potency, µM, for inactives: max response, negative = inhibition, actives largely listed as inhibitors; Plk1 PBD binding of FITC phosphopeptide, fluorescence polarization; P53350; also: series mostly up to about 57 µM; nearly all actives have a fitted effect of over 65% in size
GCN5L2 inh = blocks human GCN5L2 histone acetyltransferase; Q92830; GCN5L2 HAT assay, ThioGlo1 CoA-SH fluorescence; Potency, µM (highest dose often 58.9 µM), for the others: top-dose activity change, negative = inhibition, usual class: inhibitors; hit rate 0.21% among 390,000; AID 504327
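Fluorescence readout, Ex340nm/Em540nm: ThioGlo1 (50uM final) reacts with free CoA thiol released as 20nM GCN5L2 acetylates H3(1-25) peptide (75uM) using acetyl-CoA (70uM). Compound and enzyme sat 15 min beforehand; 20 min room-temperature reaction.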
TDP1 inh = TDP1 (human) enzyme inhibition; recombinant TDP1, AlphaScreen DNA substrate cleavage; AID 485290; Potency, µM (top dose mostly 130 µM), for inactives: at the highest dose activity change, negative = inhibition, actives largely listed as inhibitors; hit rate 0.28% among 350,000; also: nearly all actives have a fitted effect of over 40% in size
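Steps: enzyme plus compound, 15 min RT; add biotin/phosphotyrosine-FITC oligonucleotide (15 nM final), react 5 min; add donor/acceptor beads (10 ug/ml final), 10 min; read AlphaScreen. Tdp1 at 1 nM final.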
TDP1 cell noCPT = qHTS for Inhibitors of human tyrosyl-DNA phosphodiesterase 1 (TDP1): qHTS in cells in absence of CPT; Potency, µM (highest dose often 46.2 µM), inactives show at the highest dose activity change, negative = growth inhibition, most hits filed as inhibitors; DT40 Tdp1-/- hTDP1 cells, no CPT, ATP luminescence, 48 h; hit rate 15% among 420,000; also: nearly all actives have a fitted effect of over 55% in size
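DT40 Tdp1-/-;hTDP1 cells, no CPT (DMSO vehicle only), 400 cells/well; compounds pin-transferred; ≥48 hr, 37 °C; CellTiter-Glo 30 min RT dark, luminescence read.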
* hit, by the source's call; [ ] = remark or other dose. Sampled rows, rich in hits. Any-hit rate of the full collection: about 18%. Calls follow the shape of the dose curve; as a rule, active = well fitted curve in the direction sought with a large enough effect; inconclusive = small, poorly fitted or top-dose-only effect, or another doubt; inactive = no such curve, though single readings can be large; an effect the other way counts as inactive or inconclusive. % is scaled to controls: 0 for no effect and ±100 for the full control effect; potency is read from the fitted curve at half-maximal effect.

CC1CCCCC1N1CN=C(Nc2nc3ccccc3s2)NC1 (stereo not drawn) was read as VDR inh -14%, TDP1 cell CPT 21µM*, PLK1 PBD inh -1%, GCN5L2 inh 10%, TDP1 inh 2% and TDP1 cell noCPT inconclusive.
For CC(C)(C)c1ccccc1NC(=O)CSc1nc(-c2cccs2)cc(C(F)(F)F)n1 the results were VDR inh 9%, TDP1 cell CPT 21µM*, GCN5L2 inh -13%, TDP1 inh 5% and TDP1 cell noCPT inconclusive.
`Cn1c(SCC(=O)N(C2CCCCC2)C2CCCCC2)nnc1-c1cccs1` gave VDR inh -1%, TDP1 cell CPT inconclusive, PLK1 PBD inh 0%, GCN5L2 inh -15%, TDP1 inh 5% and TDP1 cell noCPT 16µM*.
Screening CC1=Nc2cc(C(=O)NC3CCC(C)CC3)ccc2Sc2c(C)ccc(C)c21 (stereo not drawn) returned VDR inh -5%, GCN5L2 inh -3% and TDP1 inh 1%.
`Cc1ccc(Nc2nc3c(S(=O)(=O)c4ccccc4)nnn3c3ccsc23)c(C)c1` gave VDR inh 15%, TDP1 cell CPT inconclusive, GCN5L2 inh 2%, TDP1 inh 3% and TDP1 cell noCPT inconclusive.
Screening COc1cccc(C(=O)N2CCN(Cc3cn[nH]c3-c3ccc(F)cc3F)CC2)c1 returned VDR inh inconclusive, TDP1 cell CPT inconclusive, PLK1 PBD inh 30µM*, GCN5L2 inh -13%, TDP1 inh 3% and TDP1 cell noCPT -15%.
For COc1ccc(N2C[C@H](CSC)[C@@H](CC(=O)Nc3ccc(Br)cc3)C2=O)cc1 the results were TDP1 cell CPT inconclusive, PLK1 PBD inh -12% and TDP1 cell noCPT 21µM*.
Screening COc1cccc(/C=N/NC(=O)Cn2cnc3c2c(=O)n(C)c(=O)n3C)c1 returned VDR inh inconclusive, TDP1 cell CPT 29µM*, PLK1 PBD inh 24µM*, GCN5L2 inh -7%, TDP1 inh 7% and TDP1 cell noCPT inconclusive.
Cc1ccc(S(=O)(=O)N2CCN(c3nc(-c4cnccn4)nc4ccccc34)CC2)cc1 was read as VDR inh -8%, TDP1 cell CPT inconclusive, TDP1 inh 1% and TDP1 cell noCPT 18µM*.
For O=C(NCc1cccs1)c1ccc2c(c1)N(Cc1ccccc1Cl)C(=O)c1ccccc1S2 the results were VDR inh 8%, TDP1 cell CPT -15%, GCN5L2 inh 1%, TDP1 inh 0% and TDP1 cell noCPT -25%.
For O=C(O)CC/C=C\CC[C@H]1[C@@H](N2CCCCC2)[C@@H](O)C[C@@H]1OCc1ccc(-c2ccccc2)cc1 the results were VDR inh -6%, TDP1 cell CPT -1%, GCN5L2 inh -6%, TDP1 inh 10%[56.1 µM] and TDP1 cell noCPT -2%.
Screening CCCN(C(=O)c1cc2c(=O)oc3ccccc3c2s1)c1ccc(CC)cc1 returned VDR inh 6%, TDP1 cell CPT 3%, GCN5L2 inh -2%, TDP1 inh 3% and TDP1 cell noCPT 17%.
`COc1ccc(Cn2c(SCc3ccc(C(=O)NCc4cccs4)cc3)nc3ccncc32)cc1` gave VDR inh -12%, TDP1 cell CPT 18µM*, GCN5L2 inh -7%, TDP1 inh 4% and TDP1 cell noCPT inconclusive.
Screening N#Cc1ccc(CN2CC[C@@]3(CCCN(S(=O)(=O)c4ccccc4)C3)C2)cc1 returned VDR inh inconclusive, TDP1 cell CPT inconclusive, GCN5L2 inh -9% and TDP1 cell noCPT inconclusive.
O=C(C1CCCN(S(=O)(=O)c2ccccc2)C1)N1CCN(c2ccccc2)CC1 (stereo not drawn) was read as VDR inh -3%, TDP1 cell CPT inconclusive, PLK1 PBD inh -3%, GCN5L2 inh -4%, TDP1 inh 4%[56.1 µM] and TDP1 cell noCPT inconclusive.
For CCc1nc2ccc(C(=O)Nc3cccc(OC)c3)cn2c1N(CC)CCN(C)C the results were TDP1 cell CPT 4%, PLK1 PBD inh -8% and TDP1 cell noCPT 3%.
For O=C(N/N=C/c1ccccc1)c1ccc(CN2C(=O)c3cccc4cccc2c34)cc1 the results were VDR inh 3%, TDP1 cell CPT -12%, PLK1 PBD inh -13%, GCN5L2 inh -19%, TDP1 inh -8% and TDP1 cell noCPT -19%.
`Cc1ccc(NC(=O)c2ccc(S(=O)(=O)N(C)c3ccccc3)cc2)cc1S(=O)(=O)N1CCOCC1` gave VDR inh 8%, TDP1 cell CPT 23µM*, PLK1 PBD inh -1% and TDP1 cell noCPT inconclusive.
`Cc1cc(C=O)c(C)n1-c1ccc(N2CCCC2)c([N+](=O)[O-])c1` gave VDR inh -3%, TDP1 cell CPT inconclusive, PLK1 PBD inh inconclusive, GCN5L2 inh 5%, TDP1 inh 6% and TDP1 cell noCPT 26µM*.
Screening COc1cc(C(=O)NCC2CCCN2S(=O)(=O)c2cccs2)cc(OC)c1OC (stereo not drawn) returned VDR inh -3%, TDP1 cell CPT -3%, PLK1 PBD inh 4%, GCN5L2 inh -1%, TDP1 inh 0% and TDP1 cell noCPT inconclusive.
CCN1C(=O)CC(CC(=O)N2CCCCC2c2nccs2)(c2ccccc2C)C1=O (stereo not drawn) was read as TDP1 cell CPT -2%[9.04 µM] and TDP1 cell noCPT -12%.
Cc1cc(N2CCC(C(=O)N3CCN(c4cccc(C)c4C)CC3)CC2)n2ncnc2n1 was read as VDR inh -8%, TDP1 cell CPT inconclusive, PLK1 PBD inh -9%, GCN5L2 inh -6%, TDP1 inh 3% and TDP1 cell noCPT 21µM*.
CC1=NN(C(=O)c2ccc(Cn3cc([N+](=O)[O-])cn3)cc2)C(O)(C(F)(F)F)C1 (stereo not drawn) was read as VDR inh -24%, TDP1 cell CPT 1.8µM*, PLK1 PBD inh 1%, GCN5L2 inh -1%, TDP1 inh 3% and TDP1 cell noCPT 3.7µM*.
OCCN1C2=NCCCN2c2ccccc21 was read as VDR inh -8%, TDP1 cell CPT 31%, PLK1 PBD inh -4%, GCN5L2 inh -3%, TDP1 inh 4% and TDP1 cell noCPT -2%.
Screening CCOC(=O)c1c(N2C(=O)CC(Sc3ccccc3C(=O)O)C2=O)sc2c1CCCC2 (stereo not drawn) returned VDR inh -7%, TDP1 cell CPT 15µM*, PLK1 PBD inh 0%, GCN5L2 inh -3%, TDP1 inh -11% and TDP1 cell noCPT 15µM*.
